Shown are actives, neighbours in structure and some others; about 2.3% of the full set was active somewhere.
M1 ag: human M1 muscarinic receptor agonism | P11229 | CHO-K1 hM1, Fluo-8 calcium fluorescence, agonist mode; 0% DMSO, 100% acetylcholine EC100 | activation, % at 3 µM | 0.33% of 360,000 active;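 active = activation above the run's mean compound activation plus 3 SD, cut at about 16% in these data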;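 also: peak over basal fluorescence ratio within a 140 s kinetic read after compound addition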
Target sequence (P11229 whole entry, looked up): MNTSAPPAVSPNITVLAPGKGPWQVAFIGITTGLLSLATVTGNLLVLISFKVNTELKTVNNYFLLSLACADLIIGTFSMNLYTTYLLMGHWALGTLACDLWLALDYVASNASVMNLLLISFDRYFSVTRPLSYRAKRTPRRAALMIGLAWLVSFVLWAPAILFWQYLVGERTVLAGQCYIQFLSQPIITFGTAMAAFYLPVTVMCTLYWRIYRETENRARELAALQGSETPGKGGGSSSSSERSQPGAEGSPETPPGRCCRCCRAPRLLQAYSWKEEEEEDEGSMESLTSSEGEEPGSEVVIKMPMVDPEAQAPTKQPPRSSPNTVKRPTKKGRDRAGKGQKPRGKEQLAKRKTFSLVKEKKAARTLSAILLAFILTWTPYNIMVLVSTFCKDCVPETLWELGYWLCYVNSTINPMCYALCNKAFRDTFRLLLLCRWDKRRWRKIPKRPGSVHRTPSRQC
CHO-K1 Ca ag: M1 agonist counterscreen hit in parental CHO-K1 cells | Fluo-8 calcium fluorescence; scaled to maximal ATP response, vehicle zero | activation, % at 3 µM | 0.48% of 360,000 active | AID 602248; in the data active = activation above about 15%;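 also: untransfected CHO-K1 host cells lacking M1 receptor as counterscreen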
CHO-K1 Ca antag: M1 antagonist counterscreen hit in parental CHO-K1 cells; ATP-induced calcium, Fluo-8 fluorescence; inhibition, % at 3 µM; 0.6% of 360,000 active; AID 602250;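 active = inhibition above a per-plate cutoff, the plate's mean sample inhibition plus 3 SD, cut at about 24% in these data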;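 also: 0% = DMSO plus EC80 ATP and 100% = DMSO alone without ATP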
CHRM1 antagonist: human CHRM1 antagonism; P11229; CHO-K1 hM1, Fluo-8 calcium fluorescence, ACh EC80 antagonist; inhibition, % at 3 µM; 1.3% of 360,000 active;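 active = percent inhibition above its own plate's cutoff, namely the mean of that plate's compound wells plus 3 SD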;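 also: peak over basal fluorescence ratio during 140 s after agonist addition; 0% = ACh EC80 plus DMSO and 100% = DMSO alone without agonist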
M1 PAM parental: counter-screen for M1 PAMs: effect in parental CHO-K1 cells; ATP EC20, Fluo-8 calcium fluorescence; 0% at ATP EC20, 100% at ATP max; activation, % at 3 µM; 0.02% of 360,000 active; AID 602247;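 active = activation above the run cutoff, the mean activation of all test compounds plus 3 SD, cut at about 40% in these data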;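 also: peak over basal fluorescence ratio in a 140 s read after ATP addition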
CHRM1 PAM: human CHRM1 positive allosteric modulation; P11229; CHO-K1 hM1, Fluo-8 calcium fluorescence, ACh EC20; 0% = ACh EC20, 100% = maximal ACh; activation, % at 3 µM; 0.088% of 360,000 active; AID 588819; in the data active = activation above about 19%, passing the limit was not always enough
* hit, by the source's call; ! = not confirmed by another sample.

`Cc1ccc(S(=O)(=O)N(C)C)cc1NC(=O)COc1ccccc1C(=O)Nc1ccccc1` gave M1 ag -3, CHO-K1 Ca ag 5, CHO-K1 Ca antag 14, CHRM1 antagonist 16, M1 PAM parental -11 and CHRM1 PAM -9.
For O=C(c1ccc([N+](=O)[O-])o1)N1CCN(c2nc3c(F)cc(F)cc3s2)CC1 the results were M1 ag -4, CHO-K1 Ca ag 2, CHO-K1 Ca antag 24*, CHRM1 antagonist 5, M1 PAM parental -10 and CHRM1 PAM -6.
`COc1ccccc1C(CNC(=O)c1cccc(S(=O)(=O)Nc2ccc(C)cc2)c1)N1CCCC1` (centres undefined) gave M1 ag -7, CHO-K1 Ca ag 3, CHO-K1 Ca antag -1, CHRM1 antagonist 78*, M1 PAM parental 18 and CHRM1 PAM -23.
`Cc1ccccc1C(=O)NNC1CC(=O)N(c2ccc3c(c2)OCCO3)C1=O` (centres undefined) gave M1 ag -2, CHO-K1 Ca ag 0, CHO-K1 Ca antag 28*, CHRM1 antagonist 11, M1 PAM parental -16 and CHRM1 PAM -7.
For COc1ccc(-n2c(C)cc(C(=O)COC(=O)c3ccc(O)cc3O)c2C)cc1 the results were M1 ag -1, CHO-K1 Ca ag 6, CHO-K1 Ca antag -3, CHRM1 antagonist 30, M1 PAM parental -6 and CHRM1 PAM -10.
CCCCCn1c2c(c(=N)c3ccccc31)CCC2 was read as M1 ag -8, CHO-K1 Ca ag 1, CHO-K1 Ca antag -6, CHRM1 antagonist -2, M1 PAM parental 14 and CHRM1 PAM 5.
NS(=O)(=O)c1ccc(NC(=O)/C=C/c2cn(-c3ccccc3)nc2-c2cccc(Cl)c2)cc1 was read as M1 ag -5, CHO-K1 Ca ag 0, CHO-K1 Ca antag -4, CHRM1 antagonist -12, M1 PAM parental -5 and CHRM1 PAM 10.
Screening Cc1nc2c(OCC(=O)c3ccc(F)cc3)cccn2c1N(C)Cc1cccs1 returned M1 ag -6, CHO-K1 Ca ag 1, CHO-K1 Ca antag -10, CHRM1 antagonist -13, M1 PAM parental 17 and CHRM1 PAM 0.
Screening COc1cccc(-c2ccc(NC(=O)C3CCCN(CCCn4nc(C)cc4C)C3)cc2)c1 (centres undefined) returned M1 ag -2, CHO-K1 Ca ag 5, CHO-K1 Ca antag -3, CHRM1 antagonist 49*, M1 PAM parental 8 and CHRM1 PAM -24.
`CCCN1CCN(C(=O)C2CCN(S(=O)(=O)c3ccc4c(c3)NC(=O)C(C)S4)CC2)CC1` (centres undefined) gave M1 ag -5, CHO-K1 Ca ag 1, CHO-K1 Ca antag -6, CHRM1 antagonist 0, M1 PAM parental 23 and CHRM1 PAM -1.
O=[N+]([O-])c1ccc(N2CCN(C(=S)NC3CCCCC3)CC2)cc1 was read as M1 ag 2, CHO-K1 Ca ag 9, CHO-K1 Ca antag 9, CHRM1 antagonist 21*, M1 PAM parental 4 and CHRM1 PAM -21.
`CCC1CCCCN1CCCNC(=O)Cn1c2ccccc2c2nc(=O)cc(C)n21` (centres undefined) gave M1 ag -6, CHO-K1 Ca ag 0, CHO-K1 Ca antag -14, CHRM1 antagonist -9, M1 PAM parental 3 and CHRM1 PAM 0.
Screening Cc1ccc(NC(=O)c2cc(S(=O)(=O)N3CCCCC3)ccc2N2CCOCC2)cc1S(=O)(=O)N(C)C returned M1 ag -7, CHO-K1 Ca ag 0, CHO-K1 Ca antag -7, CHRM1 antagonist 17, M1 PAM parental -16 and CHRM1 PAM -8.
CCOC(=O)C1=CCN(S(=O)(=O)c2ccc(F)cc2)C1c1cccc(F)c1 (centres undefined) was read as M1 ag -4, CHO-K1 Ca ag 2, CHO-K1 Ca antag 27*, CHRM1 antagonist 7, M1 PAM parental -7 and CHRM1 PAM 0.
Screening CCCc1c(-c2ccc(Cl)cc2)ncn1Cc1ccccc1OC returned CHO-K1 Ca ag 16*, CHO-K1 Ca antag 3 and M1 PAM parental 9.
Cc1cc([N+](=O)[O-])ccc1NC(=O)C(C)[n+]1ccccc1 (centres undefined) was read as M1 ag -12, CHO-K1 Ca ag 0, CHO-K1 Ca antag 3, CHRM1 antagonist 27*, M1 PAM parental 5 and CHRM1 PAM -27.
For CSc1ccc2c(c1)C(N1CCN(C)CC1)Cc1ccccc1S2 (centres undefined) the results were M1 ag -1, CHO-K1 Ca ag 15*!, CHO-K1 Ca antag 11, CHRM1 antagonist 79*, M1 PAM parental 0 and CHRM1 PAM -22.
CN1CCN(C(=S)c2ccc(-c3cc(Cl)ccc3Cl)o2)CC1 was read as M1 ag -3, CHO-K1 Ca ag 2, CHO-K1 Ca antag -11, CHRM1 antagonist -7, M1 PAM parental 20 and CHRM1 PAM 2.
For CCOC(=O)c1oc2ccc(CNC3CCCCC3)c(Cl)c2c1C the results were M1 ag -11, CHO-K1 Ca ag 1, CHO-K1 Ca antag -2, CHRM1 antagonist 76*, M1 PAM parental 0 and CHRM1 PAM -36.
For CCOC(=O)NC(=O)/C(C#N)=C/c1ccc(N(C)C)cc1 the results were M1 ag 3, CHO-K1 Ca ag 9, CHO-K1 Ca antag 3, CHRM1 antagonist -4, M1 PAM parental 2 and CHRM1 PAM 8.
CCOCc1nnc(NC(=O)C2c3ccccc3Oc3ccccc32)s1 was read as M1 ag 6, CHO-K1 Ca ag 20*, CHO-K1 Ca antag 7, CHRM1 antagonist 12, M1 PAM parental 16 and CHRM1 PAM -13.
Screening Cc1cc(C(=O)NCCc2ccc(S(N)(=O)=O)cc2)c(C)o1 returned M1 ag 2, CHO-K1 Ca ag -1, CHO-K1 Ca antag 0, CHRM1 antagonist -2, M1 PAM parental -4 and CHRM1 PAM 7.
Screening CCOc1ccc(NCc2cccn2-c2nnc(N3CCC(C(=O)NCCCN4CCCCC4CC)CC3)s2)cc1 (centres undefined) returned M1 ag -5, CHO-K1 Ca ag 0, CHO-K1 Ca antag -14, CHRM1 antagonist 88*, M1 PAM parental -1 and CHRM1 PAM -23.
Cc1nc(SCc2nc3ccc(C(=O)c4ccccc4)cc3[nH]2)c2oc3ccccc3c2n1 was read as M1 ag -4, CHO-K1 Ca ag 1, CHO-K1 Ca antag -26, CHRM1 antagonist 7, M1 PAM parental 26 and CHRM1 PAM -13.
Screening CCCc1nnc(SCC(=O)Nc2nccs2)o1 returned M1 ag 1, CHO-K1 Ca ag 0, CHO-K1 Ca antag -14, CHRM1 antagonist -14, M1 PAM parental 13 and CHRM1 PAM 21.
CCn1nc(C)c(Br)c1Nc1ccc(Br)cc1 was read as M1 ag -4, CHO-K1 Ca ag 0, CHO-K1 Ca antag -6, CHRM1 antagonist -2, M1 PAM parental 10 and CHRM1 PAM 3.
`Cc1ccc2c(c1)nnn2C1CCN(CC(=O)N(c2ccccc2)c2ccccc2)CC1` gave M1 ag -8, CHO-K1 Ca ag 4, CHO-K1 Ca antag -6, CHRM1 antagonist 34*, M1 PAM parental -12 and CHRM1 PAM -22.

Source: PubChem BioAssay
